Most compounds without a hit are left out; they make up all but 8.3% or so of the library.
FMDV inh: blocks foot and mouth disease virus | FMDV antiviral cell-based qHTS | Potency, µM (top dose mostly 57.9 µM), without a hit: at the highest dose activity change, negative = inhibition, usual class: inhibitors | actives 1.2% (n = 410,000); calls by dose curve; tested in HEK293T cells; also: read-out not given here; potency is read from the fitted curve at half-maximal effect; nearly all actives have a fitted effect of over 45% in size
Giardia FBPA inh: inhibitors of Giardia lamblia fructose-1,6-bisphosphate aldolase; AID 2451; Potency, µM (doses to about 59.6 µM), inactives show top-dose activity, negative = inhibition, most hits filed as inhibitors; actives 0.71% (n = 290,000); purified Giardia FBPA; also: potency is read from the fitted curve at half-maximal effect; nearly all actives have a fitted effect of over 55% in size
Target sequence (A8B2U2 whole entry, looked up): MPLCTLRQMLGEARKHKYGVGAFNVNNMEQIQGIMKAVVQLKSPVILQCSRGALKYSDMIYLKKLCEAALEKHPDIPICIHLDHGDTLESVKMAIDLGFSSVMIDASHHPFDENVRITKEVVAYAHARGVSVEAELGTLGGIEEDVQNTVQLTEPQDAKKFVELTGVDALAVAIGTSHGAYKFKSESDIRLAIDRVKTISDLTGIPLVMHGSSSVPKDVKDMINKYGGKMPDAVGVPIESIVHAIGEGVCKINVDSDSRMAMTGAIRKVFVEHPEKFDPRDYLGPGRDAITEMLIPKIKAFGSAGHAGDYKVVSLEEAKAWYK
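40 nM FBPA preincubated 10 min at RT with compound (up to 57.5 uM final), then substrate plus GAPDH/TPI/NAD/arsenate coupling and diaphorase/resazurin added. Fluorescence read after 20 min at RT, 525/598 nm.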
Lassa entry inh: inhibitors of Lassa virus binding or cell entry; Lassa virus pseudotype entry inhibition, cell reporter; Potency, µM (highest dose often 37.9 µM), without a hit: at the highest dose activity change, negative = inhibition, most hits filed as inhibitors; actives 1.2% (n = 300,000); AID 540256; calls by dose curve; tested in HEK293 cells; also: potency is read from the fitted curve at half-maximal effect; nearly all actives have a fitted effect of over 50% in size
Marburg entry inh: inhibitors of Marburg virus binding or cell entry. actives 1.8% (n = 300,000). Marburg virus pseudotyped entry inhibition, cell reporter. AID 540276. Potency, µM (highest dose often 37.8 µM), without a hit: at the highest dose activity change, negative = inhibition, actives largely listed as inhibitors; calls by dose curve; tested in HEK293 cells; also: potency is read from the fitted curve at half-maximal effect
HCMV inh: human cytomegalovirus inhibition | HFF cells, HCMV-luciferase reporter, 72 h; stronger effect = lower value | activity change, negative = inhibition, % at 57.5 µM | actives 4.5% (n = 410,000) | AID 1259415; in the data active = activity change below about -60%; inconclusive = no clear call, values can overlap the other calls; inactive = above about -39%
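Luciferase read-out from HCMV-luciferase-infected HFFs (MOI 1 PFU/cell) 72 h post infection at 37C; compounds added after 16 h cell attachment; activity normalized between buffer-only basal and Salinomycin (10uM) inhibitor controls.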
HCV inh: blocks hepatitis C virus; Huh7.5.1 HCVcc-Cre infection, luciferase reporter, 44 h; Potency, µM (doses to about 41.8 µM), without a hit: at the highest dose activity change, negative = inhibition, actives largely listed as inhibitors; actives 3.4% (n = 340,000); AID 651820; also: potency is read from the fitted curve at half-maximal effect
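Compounds are dispensed onto cells plated 4 h earlier at 1,000 per well, with HCVcc-Cre virus (about 0.5 moi) added next. Following 44 h of culture, luminescent signal is measured for 15 sec after 15 min with substrate at room temperature.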
Active calls of the source: *; ? = inconclusive; . = not tested or not shown; ! = not confirmed by another sample; [ ] = dose if it differs, or a comment. Unless noted, calls follow the shape of the dose curve; as a rule, active = well fitted curve in the direction sought with a large enough effect; inconclusive = small, poorly fitted or top-dose-only effect, or another doubt; inactive = no such curve, though single readings can be large; an effect the other way counts as inactive or inconclusive. % is scaled to controls: 0 for no effect and ±100 for the full control effect.

SMILES	FMDV inh	Giardia FBPA inh	Lassa entry inh	Marburg entry inh	HCMV inh	HCV inh
CC(CNC(=O)c1ccc(Cn2c(=O)c3cccn3c3cccnc32)cc1)c1ccccc1 (centres undefined)	-26%	.	-16%[46.1 µM]	.	?	.
CCCCCC(=O)/C=C/C=C\C/C=C\C/C=C\CCCC(=O)O	.	2%	.	.	.	.
Cc1cccc(C(=O)NC2CC3CCCC(C2)N3S(=O)(=O)c2ccccc2)c1 (centres undefined)	.	0%	13µM*	?	-31	?
Cc1ccccc1CN1CCN(C(=O)c2cc(-c3ccncc3)nc3ccccc23)CC1	?	.	?	?	36	.
COc1ccc(N(C(=O)c2snc(C(N)=O)c2N)C(C(=O)NCc2ccc(F)cc2)c2ccc(O)cc2)cc1 (centres undefined)	30%	3%	2.8µM*	?	-22	?
COc1cccc(CN(C)CC(=O)Nc2cccc(C(F)(F)F)c2)c1OC	?	-6%	-20%	-12%[46.1 µM]	-31	10µM*
O=C(NCCc1csc(-c2cccc(F)c2)n1)c1ccco1	-7%	.	-6%[46.1 µM]	.	?	10µM*
O=C(Nc1nc2ccccc2[nH]1)c1ccc(OC(F)F)cc1	13µM*	21%	?	?	33	?
COc1ccc2oc(C(=O)Nc3nc4ccc(S(C)(=O)=O)cc4s3)c(C)c2c1	?	.	25%	-17%	-60*	16%
COc1ccnc(Oc2ccc(F)cc2)c1C(=O)N/C=N/OCc1ccc(Cl)cc1Cl	.	2%	0%	13µM*	21	-9%
CCCCCCCC/C=C\CCCCCCCC(N)=O	-1%[6.7 µM]	-3%	.	.	.	.
CCN1C(=O)C=CC1=O	.	-1%	7%	28µM*!	.	.
Cc1ccc(C(=O)c2cn(Cc3ccccc3)c3nc(C)ccc3c2=O)cc1	-15%	.	23%[46.1 µM]	?	-73*	.
CC[C@]12c3[nH]c4ccccc4c3CCN1C(=O)C(CC(=O)NCCc1ccccn1)C[C@@H]2C(=O)N1CCN(C(=O)c2ccco2)CC1 (some centres undefined)	-1%	.	.	.	5	0.56µM*
COc1ccccc1-n1c(SCC(=O)c2ccc(O)cc2O)nc2cc([N+](=O)[O-])ccc21	?	-28%	4%	2.2µM*	134	13%
COc1ccc2c(-c3ccccc3)cc(SC(C)C(N)=O)nc2c1 (centres undefined)	-22%	11%	-18%	?	?	11µM*
CC(=O)c1ccc(NC(=O)Cn2c3ncccc3c(=O)n2-c2ccc(C)cc2)cc1	-6%	.	6%[46.1 µM]	9%[46.1 µM]	-19	.
CCOc1cc(/C=C/C(=O)O)ccc1OCCO	-4%	2%	11%	2%	-31	10%
Cc1ccc(C(=O)Nc2cccc3[nH]c(C(F)(F)F)nc23)cc1	-23%	?	?	?	-96*	?
COc1ccc(Cn2cc(C(=O)c3ccc(Cl)cc3)c(=O)c3cc4c(cc32)OCO4)cc1	29%	.	?	?	-98*	.
CCc1nn(CC(=O)N2CCN(c3cccc(C(F)(F)F)c3)CC2)c(=O)c2cccn12	-9%	.	2%[46.1 µM]	?	0	.
O=C1C(=O)N(CNc2ccccn2)c2ccccc21	8%	.	?	?	-68*	-6%
CCOc1ccccc1C1CC(=O)Nc2cc3c(cc21)OCCO3 (centres undefined)	18µM*	-7%	?	8.2µM*	-99*	?
CC(C)NC(=O)C1CC(=O)N(CCc2ccc(F)cc2)C1 (centres undefined)	0%	.	.	.	-4	.
N#C/C(=C\c1cc(Br)c(O)c(Br)c1)c1nc2ccccc2c(=O)[nH]1	-17%	.	1%[46.1 µM]	.	0	.
SMILES	FMDV inh	Giardia FBPA inh	Lassa entry inh	Marburg entry inh	HCMV inh	HCV inh
C=C1CCN(C(C(=O)O)C(C)C)S(=O)(=O)c2ccccc21 (centres undefined)	.	9%	.	.	.	.
COc1ccc(CN2C[C@H](Sc3nc4ccccc4[nH]3)C[C@H]2C(=O)N(C)C)c2ccccc12	1%	.	.	.	.	.
CCCC12C(=O)C(C)(C(c3ccccc3)=C1c1ccccc1)C1C(=O)N(c3ccc(C)cc3)C(=O)C12 (centres undefined)	?	0%	?	?	-87*	4.5µM*
Cc1ccc(-n2nc(CO)c(C(=O)NC(C)c3ccccc3)n2)cc1C (centres undefined)	?	.	?	-4%[46.1 µM]	-63*	.
O=C(CCCC(=O)NCc1ccc(F)cc1)NCc1ccc(F)cc1	35µM*	0%	27%	1%[46.1 µM]	-29	10%
C=CCOC(=O)N[C@@H](CC(C)C)/C(C(=O)OC)=C(\C)NCc1ccccc1	.	-3%	.	?	.	.
O=C(Nc1ccccc1)C1=C[C@@H](C2CC2)C[C@@H](OCc2ccc(CO)cc2)O1	55%	0%	.	.	23	0.56µM*
CCOc1ccc(OCC(=O)Nc2ccccc2N2CCCC2)cc1	?	.	?	-28%	-20	?
Fc1cccc(/C=C2\CCCC3=C2NC(=S)NC3c2cccc(F)c2)c1 (centres undefined)	-28%	-1%	.	.	-25	8.9µM*
O=c1c2ccccc2nc(/C=C/c2ccc([N+](=O)[O-])o2)n1-c1ccc(O)cc1	?	-2%	?	3.2µM*	-100*	?
Cn1c(N)c(C(=O)NCc2ccccc2Cl)sc1=S	0%	4%	5%	-17%	5	-10%
COc1cc(O)ccc1CN1CCc2nnc(C(C)NC(=O)c3cc(F)ccc3F)n2CC1 (centres undefined)	-19%	.	.	.	.	.
C/C(=C\CNc1ncnc2c1ncn2[C@@H]1O[C@H](CO)[C@@H](O)[C@H]1O)CO	.	0%	.	.	.	.
Oc1ccccc1-c1nc(-c2cccs2)c(-c2cccs2)[nH]1	?	.	-25%[46.1 µM]	-26%[46.1 µM]	-15	.
CCCCCCCCCCCCCCC[C@@H](O)[C@H](CO)NC(=O)CCCCCCC	-12%[6.7 µM]	-3%	.	.	.	.
Nc1ccc(-c2cc3ccccc3oc2=O)cc1	1.1µM*	-1%	0.71µM*	?	?	-13%
